Data published in paper PMC4336329 (PLoS ONE, 2015).
Screen size: about 310,000 compounds; about 14,000 (4.5%) showed an effect of 50% or more. Effects have a minus sign here. The sample as a whole holds a higher share of strong results than the screen did.

The compounds below were run against human ether-à-go-go-related gene (hERG) potassium channel (human, UniProt Q12809) (assay: primary screen, population patch clamp on CHO cells stably expressing hERG; higher = less effect of the substance).
Chain of human ether-à-go-go-related gene (hERG) potassium channel (Q12809 whole entry, looked up): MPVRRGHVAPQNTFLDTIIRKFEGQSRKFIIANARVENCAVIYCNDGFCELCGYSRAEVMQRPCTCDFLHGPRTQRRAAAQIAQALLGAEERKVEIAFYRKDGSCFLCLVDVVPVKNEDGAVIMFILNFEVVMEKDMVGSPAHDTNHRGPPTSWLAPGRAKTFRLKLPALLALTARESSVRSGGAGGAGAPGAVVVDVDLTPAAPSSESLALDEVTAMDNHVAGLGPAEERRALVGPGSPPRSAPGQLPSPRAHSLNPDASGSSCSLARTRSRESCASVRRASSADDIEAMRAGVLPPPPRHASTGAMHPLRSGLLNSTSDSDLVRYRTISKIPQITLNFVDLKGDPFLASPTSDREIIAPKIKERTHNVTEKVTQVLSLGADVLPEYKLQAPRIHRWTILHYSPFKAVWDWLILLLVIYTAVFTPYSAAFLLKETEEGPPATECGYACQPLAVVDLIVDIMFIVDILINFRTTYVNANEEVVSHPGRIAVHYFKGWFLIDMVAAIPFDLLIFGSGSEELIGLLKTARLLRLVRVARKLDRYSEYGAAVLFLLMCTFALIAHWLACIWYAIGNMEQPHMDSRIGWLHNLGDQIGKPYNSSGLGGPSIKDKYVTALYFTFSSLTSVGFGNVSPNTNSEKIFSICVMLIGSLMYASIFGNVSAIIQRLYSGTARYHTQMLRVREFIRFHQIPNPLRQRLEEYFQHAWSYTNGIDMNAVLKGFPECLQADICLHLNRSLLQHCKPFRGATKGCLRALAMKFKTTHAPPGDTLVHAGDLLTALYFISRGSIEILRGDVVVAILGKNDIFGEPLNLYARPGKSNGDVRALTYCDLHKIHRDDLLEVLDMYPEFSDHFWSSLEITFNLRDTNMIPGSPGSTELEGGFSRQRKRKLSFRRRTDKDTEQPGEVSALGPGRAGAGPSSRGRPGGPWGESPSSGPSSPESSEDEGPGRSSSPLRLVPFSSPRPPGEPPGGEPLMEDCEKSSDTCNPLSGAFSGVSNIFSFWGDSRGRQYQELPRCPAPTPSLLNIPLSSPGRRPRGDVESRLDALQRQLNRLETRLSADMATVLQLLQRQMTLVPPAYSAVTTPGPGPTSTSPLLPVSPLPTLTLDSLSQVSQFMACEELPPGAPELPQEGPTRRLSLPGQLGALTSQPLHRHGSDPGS
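Also: peak tail current of the secondary pulse compared with the same well before compound.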

SMILES | hERG current change (%, negative = inhibition) at 10uM [%]
Cc1ccc(CNC(=O)CCSCCC(=O)NCc2ccc(C)cc2)cc1 | 7.08
COc1cc(OC)cc(C(=O)NCCSc2c[nH]c3ccccc23)c1 | -17.1
COc1ccc(COC(=O)c2cc([N+](=O)[O-])ccc2N2CCOCC2)cc1F | -62.5
O=C(CNC1CCCCC1)Nc1ccc(S(=O)(=O)N2CCCCC2)cc1 | 2.13
O=C1CCC(=O)N1CC(O)COc1ccccc1 (centres unmarked) | 4.87
Fc1ccc(CNCc2cccc(Br)c2)cc1 | 13.9
COc1ccccc1N1CCN(CCNC(=O)Nc2cccc(C)c2C)CC1 | -68.8
CN1C(=O)C(=Cc2ccc(N3CCCCCC3)cc2)C(=O)N(C)C1=O | 13.1
O=C1OC(=O)c2c(Br)c(Br)c(Br)c(Br)c21 | 20.7
CCOc1cc(CN2CCN(c3ccc(C(C)=O)cc3)CC2)ccc1OC | -23.5
CN(CC(=O)Nc1ccc(C#N)cc1)Cc1ccc(Cl)cc1 | -68.6
O=C(c1cccc(Cl)c1)C1CCCN(Cc2ccc(N3CCNC3=O)cc2)C1 (centres unmarked) | -43.7
Cl.N=c1n(CCN2CCCCC2)c2ccccc2n1CC(O)c1cccc(Br)c1 (centres unmarked) | -63.2
CCSc1ccc([C@@H]2[C@H]3C(=O)N(C)C(=O)[C@H]3[C@]3(C(=O)OC)CCCCN23)cc1OC.O=C(O)C(F)(F)F | -8.41
CSc1nnc2ccc(-c3cccs3)nn12 | -8.27
CN(C)CCCN(C(=O)c1ccc2c(c1)CCCC2)c1nc2cc3c(cc2s1)OCO3.Cl | -71
Cc1cc(C)n(-c2nc(Nc3ccccc3)nc(-n3nc(C)cc3C)n2)n1 | 15.6
O=C(c1ccco1)N1CCN(c2cccc(Cl)c2)CC1 | -11.5
CCCCOC1CC(c2ccc(OCc3ccc(OC)cc3)c(OC)c2)N(C)O1 (centres unmarked) | 3.47
CCOC(=O)C1CCCN(c2cc(=O)n(-c3ccccc3Cl)c(=O)[nH]2)C1 (centres unmarked) | 9.43
CCOC(=O)C1(CCOc2ccccc2)CCN(Cc2ccc(OCCO)cc2)CC1 | -77.9
Cc1cc(C)c2c(CN3CCN(Cc4ccc5c(c4)OCO5)CC3)cc(=O)oc2c1C | -45.8
CC(C)CCN1CCN(C2CCN(c3ccc4c(c3)OCO4)CC2)CC1CCO (centres unmarked) | -17.6
O=C(CN1CCN(c2ccccc2)CC1)Nc1ccc(OCc2ccccc2)cc1 | 2.44
COCCN(C(=O)c1cccc(N2C(=O)CCC2=O)c1)c1nc(-c2ccc([N+](=O)[O-])cc2)cs1 | -50.2
COc1cccc(-c2cnc(OC(C)(C)C)nc2OC(C)(C)C)c1 | 14.7
Cc1ccccc1OCC(O)Cn1nnc2ccccc21 (centres unmarked) | 5.21
Cc1ccc(NC(=S)N(C)N)cc1Cl | 16.8
COc1ccc2[nH]c3c(c2c1)CCN[C@H]3C | -3.82
